Laboratory results: PubChem BioAssay (NCI)
The panel holds about 83,000 compounds, 20% with a hit somewhere; the sample as a whole holds those more often.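 Single-dose data. Exposure time 48 hours. Values below 10 considered active.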 Values without a mark were called inactive. The source made the active and inactive calls.

Tests used:
Assay in all cases: NCI-60 one-dose screen, 48 h (100 = growth as untreated, 0 = no growth, -100 = all killed)
Conditions in all cases: 10 µM
DU-145 prostate = system: DU-145 prostate
K-562 leukemia = system: K-562 leukemia
MALME-3M melanoma = system: MALME-3M melanoma
MDA-MB-231 breast = system: MDA-MB-231 breast
SF-268 CNS = system: SF-268 CNS
SF-295 CNS = system: SF-295 CNS
SF-539 CNS = system: SF-539 CNS
UACC-257 melanoma = system: UACC-257 melanoma
M14 melanoma = system: M14 melanoma
RXF 393 renal = system: RXF 393 renal

SMILES	growth (DU-145 prostate)	growth (K-562 leukemia)	growth (MALME-3M melanoma)	growth (MDA-MB-231 breast)	growth (SF-268 CNS)	growth (SF-295 CNS)	growth (SF-539 CNS)	growth (UACC-257 melanoma)	growth (M14 melanoma)	growth (RXF 393 renal)
CS(=O)(=O)Nc1ccc([N+](=O)[O-])cc1Oc1ccccc1	100%	78%	92.4%	118%	98.4%	84.2%	104%	94.7%	105%	–
FC(F)(F)c1ccc(-c2ncc(-c3ccc(C(F)(F)F)cc3)c(NCc3cc(C(F)(F)F)cc(C(F)(F)F)c3)n2)cc1	69.6%	44.4%	75.4%	72.5%	69.3%	9.91% (active)	86.7%	87.9%	73.8%	66.6%
O=C(Cn1ccc(=O)[nH]c1=O)c1ccc([N+](=O)[O-])o1	92.3%	83.6%	57.8%	111%	105%	92.7%	106%	81.5%	91.4%	118%
CCCCCCCCCCCC(c1ccccc1)N(C)C (stereo unspecified)	104%	78.9%	107%	76.7%	111%	97.9%	103%	103%	104%	92.5%
Fc1ccc(Nc2ccnc(N3CCN(c4ccnc5cc(Cl)ccc45)CC3)n2)cc1	77%	16%	52.9%	56%	72.4%	39.6%	51.4%	61.1%	43.4%	66.7%
CC(C)OCc1cc(CN2CCN(c3cccc(Cl)c3)CC2)c(O)c2ncccc12	11.8%	3.38% (active)	-40.6% (active)	-41.9% (active)	5.89% (active)	-71.8% (active)	-6.98% (active)	-36.7% (active)	-17% (active)	-14.9% (active)
COc1ccc(-c2csc(-c3cc(Cl)cc(Cl)c3Cl)n2)cc1	99.8%	83.9%	77.7%	73.6%	97.1%	103%	94.8%	46.2%	97.7%	–
Cc1cc(C(C)(C)CC(C)(C)C)ccc1OCCOCC[N+](C)(C)Cc1ccccc1	22.4%	-53.8% (active)	-35.5% (active)	-67.7% (active)	-69.7% (active)	-14.3% (active)	-82.6% (active)	22.9%	-83.2% (active)	–
CC(C)(C)CC(C)(C)c1ccc(O)c(Cc2ccc(Cl)cc2Cl)c1	-89.2% (active)	-59% (active)	-89.4% (active)	-88.4% (active)	-83.6% (active)	-91.6% (active)	-75.5% (active)	-66.1% (active)	-87.9% (active)	–
Cc1cc2cc3c(=O)[nH]c(=O)cc-3n(CC(O)C(O)C(O)CO)c2cc1C (stereo unspecified)	95.5%	108%	104%	109%	108%	97.6%	107%	110%	107%	115%
